Experimental data published in PubChem BioAssay.
Calls of active or inactive are those of the source.

Key:
[1] = test system: Plasmodium falciparum Sir2 (PF13_0152, Sir2A); assay: pfSir2 binders on small-molecule microarrays, primary screen, biochemical, small-molecule microarray, 635 nm fluorescence (AID 1098); conditions: small-molecule microarray binding, fluorescence 635 nm; higher = more signal;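 note: score merges spot fluorescence intensity with its signal-to-noise ratio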
[2] = small-molecule microarray binders of probe aDKK1, primary screen, biochemical, biotinylated probe, 635/667 nm fluorescence (AID 1099); conditions: higher = more signal;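 note: score merges 667nm spot fluorescence with signal to noise across triplicate slides; reference of the scale not given here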
[3] = small-molecule microarray binders of probe aCHRDL2, primary screen, biochemical, biotinylated probe, 635/667 nm fluorescence (AID 1100); conditions: higher = more signal
[4] = splicing luciferase reporter signal modulators, primary screen, spliceosome inhibition project, cell-based, HEK293, splice +/- reporter (AID 1101); conditions: luminescence, 24 h, higher = more signal, called active from +8 up or from −8 down;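 note: HEK293 cells carrying a splicing-competent luciferase reporter gene; test concentration not given here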
[5] = molecular target: Fibroblast growth factor 10 (Homo sapiens) (UniProt O15520); assay: FGF10 binders on small-molecule microarrays, primary screen, biochemical, small-molecule microarray, 635 nm fluorescence (AID 1102); conditions: FGF10 binding, fluorescence 635 nm, higher = more signal
[6] = test system: glycogen synthase kinase-3 (GSK3A per assay name; protocol says GSK3B); assay: GSK3 binders on small-molecule microarrays, primary screen, biochemical, small-molecule microarray, 635 nm fluorescence, GSK3A (AID 1103); conditions: small-molecule microarray binding, fluorescence 635 nm; higher = more signal; note: the record names both GSK3A and GSK3B
[7] = molecular target: Epidermal growth factor receptor (Homo sapiens) (UniProt P00533); assay: EGFR binders on small-molecule microarrays, primary screen, biochemical, small-molecule microarray, 635 nm fluorescence (AID 1104); conditions: EGFR binding, higher = more signal;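 note: score merges 667 nm emission intensity with spot signal to noise over triplicate slides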
[8] = molecular target: Follistatin-related protein 3 (Homo sapiens) (UniProt O95633); assay: FSTL3 binders on small-molecule microarrays, primary screen, biochemical, small-molecule microarray, 635 nm fluorescence (AID 1105); conditions: FSTL3 binding, higher = more signal;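 note: score merges emission near 667 nm and signal to noise per printed spot across three slides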
[9] = molecular target: Dickkopf-related protein 1 (Homo sapiens) (UniProt O94907); assay: DKK1 binders on small-molecule microarrays, primary screen, biochemical, small-molecule microarray, 635 nm fluorescence scan (AID 1106); conditions: DKK1 binding, higher = more signal;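 note: score merges emission near 667 nm with signal to noise over three replicate slides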
[10] = test system: Inhibin beta A chain (activin A); assay: INHBA (activin A) binders on microarrays, primary screen, biochemical, small-molecule microarray, 635 nm fluorescence scan (AID 1107); conditions: small-molecule microarray binding, higher = more signal;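 note: mouse activin A protein probed at 4.33 µg/mL on printed slides; score merges bound-protein fluorescence near 667 nm with spot signal-to-noise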

Epidermal growth factor receptor (Homo sapiens), sequence (P00533 whole entry, looked up): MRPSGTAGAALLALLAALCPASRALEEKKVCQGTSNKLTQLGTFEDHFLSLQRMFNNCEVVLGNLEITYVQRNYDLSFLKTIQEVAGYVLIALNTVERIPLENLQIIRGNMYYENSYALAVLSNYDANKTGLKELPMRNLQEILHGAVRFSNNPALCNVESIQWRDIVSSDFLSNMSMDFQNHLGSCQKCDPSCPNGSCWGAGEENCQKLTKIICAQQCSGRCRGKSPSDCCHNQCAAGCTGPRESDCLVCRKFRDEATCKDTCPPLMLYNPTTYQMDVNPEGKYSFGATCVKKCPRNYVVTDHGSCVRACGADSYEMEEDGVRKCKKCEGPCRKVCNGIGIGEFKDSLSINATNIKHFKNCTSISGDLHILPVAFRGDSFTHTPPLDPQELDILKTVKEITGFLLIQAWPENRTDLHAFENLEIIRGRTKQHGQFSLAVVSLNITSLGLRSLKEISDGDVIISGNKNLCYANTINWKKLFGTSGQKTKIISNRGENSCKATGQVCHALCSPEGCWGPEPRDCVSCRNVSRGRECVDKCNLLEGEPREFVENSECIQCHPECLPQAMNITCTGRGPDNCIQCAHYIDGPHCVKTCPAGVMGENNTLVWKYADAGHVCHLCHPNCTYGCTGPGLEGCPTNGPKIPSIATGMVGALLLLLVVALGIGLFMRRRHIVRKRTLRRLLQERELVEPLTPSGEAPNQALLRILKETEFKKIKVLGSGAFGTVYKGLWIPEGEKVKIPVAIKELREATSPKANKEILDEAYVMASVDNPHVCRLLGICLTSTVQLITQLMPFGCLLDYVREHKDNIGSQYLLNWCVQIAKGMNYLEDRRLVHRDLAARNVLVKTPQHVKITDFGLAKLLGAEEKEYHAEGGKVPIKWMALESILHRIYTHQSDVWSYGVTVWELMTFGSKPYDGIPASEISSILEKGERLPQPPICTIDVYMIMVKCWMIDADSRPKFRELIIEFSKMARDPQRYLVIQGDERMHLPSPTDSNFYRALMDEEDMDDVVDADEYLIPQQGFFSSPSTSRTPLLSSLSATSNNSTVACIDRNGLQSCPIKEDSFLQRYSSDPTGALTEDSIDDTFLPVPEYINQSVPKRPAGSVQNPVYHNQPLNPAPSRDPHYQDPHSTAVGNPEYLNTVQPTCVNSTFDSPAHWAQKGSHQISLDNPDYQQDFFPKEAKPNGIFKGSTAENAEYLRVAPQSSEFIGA
Dickkopf-related protein 1 (Homo sapiens), sequence (O94907 whole entry, looked up): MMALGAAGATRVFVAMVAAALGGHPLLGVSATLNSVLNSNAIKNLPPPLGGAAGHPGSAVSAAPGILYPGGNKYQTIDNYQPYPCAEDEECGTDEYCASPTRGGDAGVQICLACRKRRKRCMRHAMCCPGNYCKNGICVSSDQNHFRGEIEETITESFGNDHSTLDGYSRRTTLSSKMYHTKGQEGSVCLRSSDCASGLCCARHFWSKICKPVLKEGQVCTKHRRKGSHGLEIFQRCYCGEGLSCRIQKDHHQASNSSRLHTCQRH
Fibroblast growth factor 10 (Homo sapiens), sequence (O15520 whole entry, looked up): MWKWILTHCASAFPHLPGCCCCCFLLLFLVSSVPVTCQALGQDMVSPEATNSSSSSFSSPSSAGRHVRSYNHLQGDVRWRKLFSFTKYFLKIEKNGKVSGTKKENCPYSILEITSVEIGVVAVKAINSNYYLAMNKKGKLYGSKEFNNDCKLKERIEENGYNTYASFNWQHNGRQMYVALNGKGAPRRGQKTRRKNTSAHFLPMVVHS
Follistatin-related protein 3 (Homo sapiens), sequence (O95633 whole entry, looked up): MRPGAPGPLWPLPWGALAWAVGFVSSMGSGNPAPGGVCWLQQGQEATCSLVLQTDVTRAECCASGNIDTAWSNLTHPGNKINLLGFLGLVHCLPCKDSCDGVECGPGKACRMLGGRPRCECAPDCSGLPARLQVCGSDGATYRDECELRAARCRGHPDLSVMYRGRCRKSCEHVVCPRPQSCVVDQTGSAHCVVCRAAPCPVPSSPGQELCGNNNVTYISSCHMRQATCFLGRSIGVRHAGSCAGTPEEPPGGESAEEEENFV

Row | SMILES | composite z-score [1] | composite z-score [2] | composite z-score [3] | z-score [4] | composite z-score [5] | composite z-score [6] | composite z-score [7] | composite z-score [8] | composite z-score [9] | composite z-score [10]
1 | CC(CCN1CCc2nc(-c3ccccc3)c(-c3ccccc3)cc2C1)=NO[C@H](C)c1cn([C@H](CO)Cc2ccccc2)nn1 | 0.343 | -0.0154 | 0.407 | -0.534 (inactive) | -0.356 | -0.135 | -0.0273 | 0.177 | -0.193 | 1.09
2 | CCCNC(=O)OC[C@H]1O[C@H](CCON=C[C@@H](C)[C@H](OCc2ccccc2)C(C)C)C=C[C@@H]1Oc1ccc(OC)cc1 | -0.369 | -0.275 | -0.228 | -1.54 (inactive) | -0.302 | -1.32 | 0.332 | -0.245 | 0.159 | 0.33
3 | CC(C)CON=C1C[C@@H](O)[C@@H](O)[C@@H]2[C@@H]3C(=O)N(Cc4ccc5c(c4)OCO5)C(=O)[C@@H]3CC[C@@H]12 | 0.409 | -0.218 | -0.208 | 0.0483 (inactive) | 0.0677 | -0.315 | -0.203 | -0.0661 | -0.337 | -0.0043
4 | C#CCCCON=C1C[C@@H](O)[C@@H](O)[C@@H]2[C@@H]3C(=O)N(C[C@@H]4CCCO4)C(=O)[C@@H]3CC[C@@H]12 | 0.44 | -0.244 | -0.362 | -0.28 (inactive) | 0.732 | 0.223 | 0.469 | 0.67 | 0.449 | 0.397
5 | CON(C)C(=O)c1nnc2c(n1)[nH]c1ccccc12 | 0.214 | 0.256 | -0.0786 | -0.562 (inactive) | 0.692 | 0.217 | 0.319 | 0.651 | 0.377 | 0.221
6 | COc1ccc(COC(=O)NN=C2C[C@@H](O)[C@@H](O)[C@@H]3[C@@H]4C(=O)N(C5CCCCC5)C(=O)[C@@H]4CC[C@@H]23)cc1 | -0.123 | 0.202 | 1.38 | 0.299 (inactive) | -0.28 | -0.145 | -0.583 | -0.248 | -0.88 | 0.105
7 | C=CCOCC1CN2[C@@H](CC[C@@H](C)[C@@H]2c2ccc(Br)cc2)C(=O)O1 (stereo not given in full) | -0.316 | -0.182 | -0.165 | 0.597 (inactive) | -0.342 | -0.255 | -0.014 | -0.293 | 0.0635 | 0.757
8 | CC[C@@H](c1ccccc1)n1c(=O)n2n(c1=O)[C@H]1[C@H](O)[C@@H]3O[C@@H]3C(=NOCc3ccccc3)[C@H]1CC2 | 0.217 | -0.148 | -0.406 | 2.5 (inactive) | 0.487 | -0.0586 | 0.123 | 0.489 | 0.235 | 0.517
9 | C[C@@H](c1ccccc1)N1C(=O)[C@H]2[C@H]3[C@H](O)[C@H](O)CC(=NOC[C@@H](O)COCc4ccco4)[C@H]3CC[C@H]2C1=O | 0.975 | -0.427 | -1.27 | 0.319 (inactive) | -0.185 | 1.21 | 1.07 | 1.14 | 1.59 | 0.574
10 | CO[C@H]1COC(=O)CCC[C@H](C)[C@@H](OC)COC(=O)CC=C[C@@H]1C | 0.981 | -0.26 | -0.811 | -1.05 (inactive) | 0.267 | 0.278 | 0.711 | 0.319 | 0.846 | 0.691
11 | CC(=O)OC[C@H]1O[C@H](CC=NOC[C@@H](O)[C@H]2O[C@@H]3OC(C)(C)O[C@@H]3[C@H]2O)C=C[C@@H]1OC(C)=O | 0.8 | -0.0771 | -0.351 | -0.136 (inactive) | 0.771 | 0.529 | 0.317 | 0.451 | 0.375 | -0.115
12 | COC(=O)[C@H](C)NC(=O)CCC1CC(OC(=O)NCc2cccc3ccccc23)CC2(CCCC(COC(=O)NCCOc3ccccc3)O2)O1 (stereo not given in full) | 1.1 | -0.357 | -0.413 | -0.834 (inactive) | 0.411 | 0.526 | 0.148 | 0.319 | -0.303 | -0.143
13 | CC(C)=NO[C@@H](C)c1cn([C@H](CO)Cc2ccccc2)nn1 | 0.8 | 0.0454 | -0.832 | -0.937 (inactive) | 0.393 | 0.523 | 0.303 | 0.345 | 0.27 | 0.111
14 | C=CC[C@@H]1C=C[C@H](ON=C(C)CCN2CCCc3nc(C)c(C)cc32)[C@@H](CO)O1 | 1.14 | 0.381 | 0.331 | 0.0487 (inactive) | 1.01 | 1.15 | 0.759 | 1.47 | 1.32 | 2.04
15 | C[C@@H]1CC[C@@H](C(=O)O)N[C@H]1c1cccc(N2CCOCC2)c1 | 0.168 | -0.191 | -0.449 | -1.02 (inactive) | 0.631 | 0.74 | 0.797 | 0.409 | 0.109 | 0.0223
16 | CC(=O)OC[C@H]1O[C@@H](ON=C(C)CCN2CCCCc3nc(C)c(C)cc32)[C@H](OC(C)=O)[C@@H](OC(C)=O)[C@@H]1OC(C)=O | 0.834 | -0.208 | -0.664 | -1.29 (inactive) | 1.23 | 1.19 | 1.11 | 1.28 | 1.39 | 0.328
17 | COC(=O)[C@H](C)NC(=O)CCC1CC(OC(=O)NCc2cccc3ccccc23)CC2(CCCC(COC(=O)NCCc3ccccc3OC)O2)O1 (stereo not given in full) | 0.906 | -0.0471 | -0.433 | -0.105 (inactive) | 1.23 | 1.12 | 0.454 | 1.25 | 0.686 | -0.267
18 | C[C@H]1C=CCC(=O)OC[C@H](C)C(=O)N2CCC[C@H]2C(=O)OC1 | 1.01 | -0.235 | -1.53 | -0.0436 (inactive) | 1.47 | 1.29 | 1.73 | 1.48 | 2.11 | -0.626
